Hits are enriched below; roughly 7.9% of the tested compounds scored in any of these assays.
FMDV inh = foot and mouth disease virus antiviral activity; FMDV antiviral cell-based qHTS; Potency, µM (titrated, usually from 57.9 µM), without a hit: top-dose activity change, negative = inhibition, usual class: inhibitors; 410,000 compounds, 1.2% hits; AID 1159524; calls by dose curve; tested in HEK293T cells; also: read-out not given here; potency is read from the fitted curve at half-maximal effect; % is scaled to controls: 0 for no effect and ±100 for the full control effect; nearly all actives have a fitted effect of over 45% in size
HCMV inh = inhibitors of human cytomegalovirus | activity change, negative = inhibition, % at 57.5 µM | HFF cells, HCMV-luciferase reporter, 72 h; active compounds read low | 410,000 compounds, 4.5% hits; in the data active = activity change below about -60%; inconclusive = no clear call, values can overlap the other calls; inactive = above about -39%; also: % is scaled to controls: 0 for no effect and ±100 for the full control effect
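Compounds were evaluated in HFFs infected with an HCMV luciferase reporter virus (MOI 1 PFU/cell). Luciferase in lysates collected 72 h post infection served as the replication measure.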
LASV entry inh = inhibitors of Lassa virus binding or cell entry | Lassa virus pseudotype entry inhibition, cell reporter | Potency, µM (top dose mostly 37.9 µM), for the others: top-dose activity change, negative = inhibition, most hits filed as inhibitors | 300,000 compounds, 1.2% hits | AID 540256; calls by dose curve; tested in HEK293 cells; also: potency is read from the fitted curve at half-maximal effect; % is scaled to controls: 0 for no effect and ±100 for the full control effect; nearly all actives have a fitted effect of over 50% in size
Marburg entry inh = inhibitors of Marburg virus binding or cell entry. Potency, µM (doses to about 37.8 µM), inactives show at the highest dose activity change, negative = inhibition, most hits filed as inhibitors. 300,000 compounds, 1.8% hits. Marburg virus pseudotyped entry inhibition, cell reporter; calls by dose curve; tested in HEK293 cells; also: potency is read from the fitted curve at half-maximal effect; % is scaled to controls: 0 for no effect and ±100 for the full control effect
HCV inhibitor = inhibitors of hepatitis C virus infection. 340,000 compounds, 3.4% hits. Huh7.5.1 HCVcc-Cre infection, luciferase reporter, 44 h. Potency, µM (top dose mostly 41.8 µM), inactives show at the highest dose activity change, negative = inhibition, hits mostly inhibitors; also: potency is read from the fitted curve at half-maximal effect; % is scaled to controls: 0 for no effect and ±100 for the full control effect
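Infectious HCV cell culture screen: compound-treated cells (1,000/well, pre-plated 4 h) are infected with HCVcc-Cre at roughly 0.5 moi and grown 44 h. Infection is quantified by luciferase signal after 15 min substrate incubation at room temperature.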
HCV inh confirm = confirmation of hepatitis C virus inhibitors. shares compounds with HCV inhibitor. HCVcc-Cre infectious virus cell assay, luciferase, inhibition. Potency, µM (titrated, usually from 41.8 µM), inactives show top-dose activity, negative = inhibition, usual class: inhibitors. 640 compounds, 78% hits; also: potency is read from the fitted curve at half-maximal effect; nearly all actives have a fitted effect of over 80% in size
HCV cytotox = counter-screen for HCV inhibitors: host cell cytotoxicity | shares compounds with HCV inhibitor | Potency, µM (series often up to 41.8 µM), for inactives: top-dose activity change, negative = cytotoxicity, hits mostly inhibitors | HCV host cell line cytotoxicity counterscreen | 640 compounds, 22% hits;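 also: potency is read from the fitted curve at half-maximal effect; 44 h compound exposure; % is scaled to controls: 0 for no effect and ±100 for the full control effect; nearly all actives have a fitted effect of over 55% in size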
* marks the source's active call; other numbers are inactive results; ? = inconclusive; . = no result shown; ! = not confirmed by another sample; [ ] = another dose, or the depositor's remark. Unless noted, calls follow the shape of the dose curve; as a rule, active = well fitted curve in the direction sought with a large enough effect; inconclusive = small, poorly fitted or top-dose-only effect, or another doubt; inactive = no such curve, though single readings can be large; an effect the other way counts as inactive or inconclusive.

SMILES	FMDV inh	HCMV inh	LASV entry inh	Marburg entry inh	HCV inhibitor	HCV inh confirm	HCV cytotox
CN(C)c1ccc(/C=N/NC(=O)COc2ccccc2)cc1	44%	66	?	-12%[46.1 µM]	-1%	.	.
COc1ccc2ccc3ccc(OC)c(OC(C)=O)c3c2c1	-8%	-10	5%[46.1 µM]	14%	?	25µM*	-13%
COc1ccc(-c2csc3ncnc(Nc4ccc(OC)c(OC)c4)c23)cc1	?	?	-42%[46.1 µM]	.	.	.	.
Cc1nc2ccccc2c2ncccc12	-27%	-16	.	.	-7%	.	.
Cc1ccc(CNC(=O)CSc2c3c(nc4ccc(Cl)cc24)CCCC3)cc1	-12%	-17	20%[46.1 µM]	-1%[46.1 µM]	.	.	.
CCOc1ccccc1NC(=O)NC1CCCc2ccccc21 (stereo not given)	?	32	.	.	?	7.9µM*	31%
N#Cc1c2ccc(O)cc2n2ccccc12	20%	?	?	?	7.1µM*	22µM*	15%
O=C(c1ccc2[nH]c(=O)c(=O)[nH]c2c1)N1CCc2ccccc2C1	-9%	-21	.	.	23%	.	.
CCCOC(=O)c1c(-c2ccccc2)c(-c2ccccc2)nn(C)c1=O	-5%	-17	8%[46.1 µM]	21%[46.1 µM]	.	.	.
CSc1oc(-c2ccc(F)cc2)nc1S(=O)(=O)c1ccccc1	.	0	2%	-2%	-7%	.	.
Cc1ccc(C(=O)c2c3ccc([N+](=O)[O-])cc3[n+]([O-])n2CCCN)cc1	7%	-2	.	.	7.9µM*	7µM*	51%
CCOc1ccc2nc(N/C(N)=N/C(=S)Nc3cccc(C)c3)nc(C)c2c1	-20%	-26	1%	0%	5.6µM*	7.9µM*	-19%
Cc1cccc2cc(C#N)c(NCCCNS(=O)(=O)c3ccc(Cl)cc3)nc12	?	-67*	.	.	8.9µM*	14µM*	?
CC(C)NCCCOc1ccc(Cl)cc1Br	?	22	4%	?	-14%	.	.
CCc1cc(=O)oc2c3c(cc(OCC(=O)NCCCC(=O)O)c12)OC(C)(C)CC3	-5%	-7	.	.	11%	.	.
CSc1ccc(NC(=O)Nc2cccn(Cc3ccccc3F)c2=O)cc1	-14%	-81*	.	.	3.5µM*	8.9µM*	-74%
COC(=O)C1CCN(Cc2ccc3c(c2)CN(C(=O)c2cc4cc(F)ccc4[nH]2)CCO3)CC1	-22%	.	.	.	.	.	.
CCc1ccccc1NC(=S)/N=C(\N)Nc1nc(C)c2cc(C)ccc2n1	-9%	?	?	?	?	10µM*	?
CS(=O)(=O)c1ccc(Cn2c3c(c4cc(F)cc(F)c42)CCC[C@H]3CC(=O)O)cc1	-22%	.	.	.	.	.	.
COc1ccc(C2CC(=O)C3=C(C2)Nc2ncnn2C3c2ccccc2C)c(OC)c1 (stereo not given)	?	-3	-8%	?	3.5µM*	7µM*	22%
CCN(CC(=O)Nc1ccc([N+](=O)[O-])cc1OC)c1ccccc1	.	10	?	?	3.2µM*	14µM*	-15%
Cc1cc(C(=O)N/N=C/c2ccc(O)c(O)c2O)c(C)n1-c1ccccc1	-7%	?	?	?	5.6µM*	13µM*	?
Nc1c(-c2nc(-c3cccs3)no2)nnn1-c1cccc(F)c1	26%	72	-4%[46.1 µM]	.	.	.	.
COc1ccc(Nc2nc(N)nc(CCl)n2)cc1	45%	-98*	.	.	4µM*	6.3µM*	2.5µM*
COc1ccc(OC)c(N(CC(=O)NCCSCc2ccco2)S(=O)(=O)c2ccccc2)c1	-22%	-29	?	-30%[46.1 µM]	-6%	.	.
SMILES	FMDV inh	HCMV inh	LASV entry inh	Marburg entry inh	HCV inhibitor	HCV inh confirm	HCV cytotox
CC(C)Sc1nc2c(c(=O)[nH]c(=O)n2C)n1Cc1ccccc1	-23%	19	-19%	0%	?	-26%	14%
COc1ccc(C(=O)N/C(=C\c2ccco2)C(=O)OCc2ccco2)cc1	26%	29	12%	7%	-5%	.	.
CCCOc1ccc(/C=N/Nc2cccc([N+](=O)[O-])c2)c(O)c1	6%	?	?	?	?	28µM*	-30%
Cc1cc(C)cc(-n2c(C)c3c(C)nnc(C)c3c2C)c1	0%	-32	?	?	2.2µM*	11µM*	-14%
COc1cc(S(=O)(=O)Nc2ccncc2)ccc1F	6%	-38	0%	24%[46.1 µM]	1%	.	.
COc1cc(/C=C/C(=O)Nc2cccc(S(=O)(=O)N3CCOCC3)c2)ccc1OCC#N	?	-24	.	.	?	2.8µM*	20%
COc1ccc(-n2cc(CNC(C)c3ccncn3)c(-c3cccc(F)c3)n2)cc1 (stereo not given)	-8%	?	-4%	?	6%	.	.
COCCn1c(=O)[nH]c2cc(C(=O)N3CCN(c4ccc(Cl)cc4)CC3)ccc2c1=O	16µM*!	-23	21%[46.1 µM]	?	8.9µM*	7µM*	?
CC1CCN(CCCCOc2ccccc2-c2ccccc2)CC1	0%	?	2.1µM*	2.3µM*	?	20µM*	-28%
Cc1ccc(Nc2nc(N)c([N+](=O)[O-])c(NCc3ccco3)n2)cc1C	?	43	-13%	?	?	.	.
COC(=O)c1c(C(=O)OC)c2cccc3cc(-c4ccccc4)c4ccc1c4n32	-13%	-4	1%	1%	1.8µM*	5.6µM*	?
COc1cc(OC)cc(C(=O)Nc2nc(-c3ccccc3)c(-c3ccccc3)o2)c1	-25%	?	?	21µM*	7.1µM*	13µM*	9%
CC(C)(c1cc(Cl)c(O)c(CN2CCOCC2)c1)c1cc(Cl)c(O)c(CN2CCOCC2)c1	-21%	-1	?	?	3.2µM*	6.3µM*	45%
COc1ccc(Cl)cc1C(=O)Nc1ccc(NC(C)=O)cc1	8%	.	-20%	2%[46.1 µM]	?	.	.
c1ccc2c(c1)CCN(c1ncnc3c1[nH]c1ccccc13)C2	11µM*	-66*	?	?	2.5µM*	2.8µM*	6.3µM*
COc1ccc(CNC(=O)c2c3c(nc4ccccc24)C(=O)N(C2CCCCC2)C3)cc1	-17%	30	-6%[46.1 µM]	.	.	.	.
COc1ccc(OC)c(NC(=O)/C=C/c2ccc(S(=O)(=O)N3CCOCC3)cc2)c1	-11%	-13	-10%	2%	?	11µM*	?
c1ccc2c(c1)nc(N1CCCCC1)c1ccccc12	-24%	-20	-3%	?	?	.	.
Cc1ncc(CN2CCC(C(=O)Nc3ccc(-n4cccn4)cc3)CC2)s1	-13%	8	-4%	5%	-14%	.	.
COC(=O)[C@@H]1CCCN1C(=O)c1c(OC)cc(=O)n2c1CCN(Cc1ccc3c(c1)CCO3)CC2	-5%	.	.	.	.	.	.
